Source: PubChem (several laboratories)
BaF3 tox: parental Ba/F3 cell viability inhibition, counter-screen for JAK2V617F inhibitor project, murine pro-B, CellTiter-Glo luminescence; CellTiter-Glo ATP luminescence; inhibition, % at 5.6 µM; 1.1% of 220,000 active;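 active means inhibition above a per-campaign cutoff, the mean inhibition of all tested compounds plus 3 SD, cut at about 27% in these data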;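 further: 0% = DMSO wells and 100% = JAK Inhibitor I control wells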
KLF5 inh: KLF5 expression inhibitors, primary screen, DLD-1 cells, luminescence. DLD-1 KLF5 promoter-luciferase reporter. inhibition, % at 5 µM. 0.23% of 290,000 active. AID 1700, 2009;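 active means inhibition above a per-plate limit of that plate's mean compound inhibition plus 3 SD, cut at about 60% in these data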;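 further: 0% = DMSO wells and 100% = LY294002 at 200 µM; higher means less KLF5 promoter-driven luciferase light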
APP transl inh: inhibitors of APP translation via 5'UTR reporter, primary screen, APP 5'UTR luciferase, SH-SY5Y cells | 0.82% of 190,000 active | SH-SY5Y APP 5'UTR-luciferase reporter, luminescence | inhibition, % at 2 µM;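 active means inhibition above a set limit, derived from the sample mean plus 3 SD, cut at about 45% in these data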
IEC-6 cytotox: cytotoxicity in IEC-6 intestinal epithelial cells, primary screen, cytotoxicity control for KLF5 inhibitor project, cell-based, luminescence; inhibition, % at 5 µM; IEC-6 cytotoxicity, luminescence viability; 0.78% of 290,000 active; in the data active means inhibition above about 22%;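 further: 0% = plate median of test compound wells and 100% = cytotoxic reference compound wells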
Ba/F3 V617F tox: reduced viability of JAK2V617F-dependent Ba/F3 cells, primary screen, JAK2V617F inhibitor project, cell-based, Ba/F3 EpoR-JAK2V617F, luminescence; ATP luminescence; inhibition, % at 5.6 µM; 1.1% of 220,000 active; AID 1446, 2008;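 active means inhibition above the campaign mean plus 3 SD over all tested compounds, cut at about 24% in these data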;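 further: cytokine-independent growth of Ba/F3 cells driven by EpoR plus mutant JAK2; 0% = DMSO-treated cells and 100% = JAK inhibitor I control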
Numbers without * were called inactive; . = not tested or not shown. Compounds with a hit are over-represented: about 1.9% of the library has one in this group of screens.

SMILES | BaF3 tox | KLF5 inh | APP transl inh | IEC-6 cytotox | Ba/F3 V617F tox
CC(=O)Cn1ncc(Br)c(Br)c1=O | -3 | -33 | 97* | 102* | 5
CCC(C)NC(=O)CSc1nc2c(sc(=S)n2Cc2ccco2)c(=O)n1-c1ccccc1 (centres undefined) | 5 | -9 | 68* | 4 | 4
CCNc1nc2nc3ccc(C)cn3c(=O)c2cc1C(=O)NCC1CCCO1 (centres undefined) | 6 | -9 | -6 | -1 | 2
O=C(CSc1nnc(Cn2nnc3ccccc32)o1)N(Cc1ccc(F)cc1)c1ccccc1 | 41* | -14 | 4 | 8 | 9
COc1ccc(-n2cc(-c3ccccc3)[n+]3c2CCCCC3)cc1 | 59* | -10 | 5 | 16 | 72*
CC(C)c1nnc(NC(=O)CC(C)c2ccccc2)s1 (centres undefined) | . | -48 | . | -1 | .
O=C(c1c[nH]c(C(=O)N2CCN(c3ccccc3F)CC2)c1)c1cccc(Cl)c1Cl | 12 | -17 | 57* | -4 | 1
O=C(NCCN1CCOCC1)c1ccncc1 | 1 | 3 | -14 | -8 | -1
CC(C)(C)NC(=O)NC(=O)COc1ccc(Br)cc1Br | 2 | -165 | -151 | -4 | -3
CC(C)C(=O)NC(c1ccc(Cl)cc1Cl)c1ccc2cccnc2c1O (centres undefined) | . | 79* | . | 13 | .
Cc1ncc([N+](=O)[O-])n1CC(=O)Nc1ccc(F)cc1 | . | -31 | . | -9 | .
CC(C)C(=O)Nc1cccc(C(=O)N2CCCCC2C)c1 (centres undefined) | 49* | -8 | -17 | 1 | 32*
O=C(COC(=O)c1ccccc1C(=O)c1ccc(Cl)c([N+](=O)[O-])c1)NC1CC1 | -5 | -10 | 48* | -7 | -2
c1ccc(CC2CCN(c3ncnc4sccc34)CC2)cc1 | 44* | 16 | -25 | 7 | 37*
CC(=O)C1=NN(c2ccccc2)C(c2ccc3c(c2)OCO3)N1c1ccccc1 (centres undefined) | 46* | -43 | -26 | -1 | 21
Cc1ccc(CN2C3=NCCCN3c3ccccc32)cc1 | 12 | 1 | 1 | 2 | 7
CCSc1ncc(Cl)c(C(=O)Nc2ccc(S(N)(=O)=O)cc2)n1 | . | -12 | . | 2 | .
CCOc1ccc(C(O)(CCC(C)C)C(CN2CCOCC2)c2ccccc2)cc1 (centres undefined) | . | -16 | . | -3 | .
CC1CSc2n(-c3cccc(C(F)(F)F)c3)cc(-c3ccccc3)[n+]21 (centres undefined) | 84* | -12 | -23 | 7 | 56*
Oc1nc(Nc2ccc(F)cc2)sc1/C=C1\C=Nc2ccccc21 | 3 | -36 | . | -2 | -2
c1csc(C2Nc3cccc4cccc(c34)N2)c1 | 33* | 15 | 27 | -3 | 11
COc1ccc(-c2cc(=O)c3ccccc3[nH]2)cc1 | 2 | 7 | -12 | 1 | -1
O=C(CSc1nnnn1C1CCCCC1)Nc1ccc(F)cc1 | 56* | -29 | 6 | -6 | -3
COCCNC(=O)CSc1ncnc2sc(-c3ccccc3)cc12 | 9 | -16 | -6 | 0 | 4
Cc1cc(=O)n(-c2ccc(O)cc2)[nH]1 | 60* | 13 | 0 | 4 | 51*
SMILES | BaF3 tox | KLF5 inh | APP transl inh | IEC-6 cytotox | Ba/F3 V617F tox
CC1=C(C)/C(=N\OS(=O)(=O)c2ccccc2)C=CC1=O | 91* | -36 | 74* | -5 | 91*
Cc1ccn2c(C(=O)NN=C3CCN(C)CC3)c(C)nc2c1 | 2 | 5 | -18 | -4 | 0
COc1ccc(C2C(C#N)=C(C)NC3=C2C(=O)c2ccccc23)cc1 (centres undefined) | 1 | 15 | 5 | -4 | -3
Cc1ccc(NC(=O)c2cc3cccc([N+](=O)[O-])c3[nH]2)cc1 | 3 | -130 | . | 1 | 6
CC(C)CCNC(=O)NC(=O)COc1ncnc2sccc12 | 96* | -4 | 5 | -6 | -5
O=C(COc1cccc2c1CCN(Cc1ccc(Br)cc1)C2=O)N1CCOCC1 | 0 | -33 | -1 | 0 | -4
Cc1ccc(NC(=O)CN(C)C(=O)Cc2ccc(Cl)c(Cl)c2)cc1 | . | -18 | . | -2 | .
Cc1ccc(S(=O)(=O)N(C)c2ccc(C(=O)N3CCc4ccccc4C3)cc2)cc1 | 10 | -8 | 0 | 1 | 2
Cc1cc(S(=O)(=O)NC2CCCCC2)ccc1OCC(=O)NCC1CCCO1 (centres undefined) | 1 | 11 | 3 | 0 | 3
N#CC1=C(N)Oc2c(ccc3cccnc23)C1c1ccccc1 (centres undefined) | 39* | 50 | . | 3 | 69*
